Here are results for 5 compounds from ChEMBL document CHEMBL1201862, “PubChem BioAssay data set” (2004).

“And” between values parts separate entries of the source, which are not always exact repeats. Equal values may be shown once. Bounds are passed on as bounds.

By IC90 is commonly meant the point of the concentration-response curve where the effect stands at 90%.

This assay can be described thus: A High Throughput Confirmatory Assay used to Identify Novel Compounds that Inhibit Mycobacterium Tuberculosis in the absence of Glycerol using Purified and Synthesized Compounds (8). It counts as functional.
With `CC(=O)c1ccc(NC(=O)c2ccc(CNc3c(N4CCOCC4)c(=O)c3=O)cc2)cc1`, the IC90 was > 100 µM (active). The result for `O=C(NCCc1ccc(Cl)cc1)c1ccc(CNc2c(N3CCOCC3)c(=O)c2=O)cc1` reads > 100 µM (active); that for `O=C(c1ccc(CNc2c(N3CCCC3)c(=O)c2=O)cc1)N1CC=C(c2ccccc2)CC1`, > 100 µM (active) and > 47.2 µM (active); that for `O=C(NCCc1ccc(Cl)cc1)C1CCC(CNc2c(N3CCCCC3)c(=O)c2=O)CC1` (stereo not given), > 83.3 µM (active). For the compound `O=C(c1ccc(CNc2c(N3CCCC3)c(=O)c2=O)cc1)N1CCC(c2ccccc2)CC1`, the IC90 is > 100 µM (active).
